Source: PubChem BioAssay (Tox21)
Records with an inconclusive call do not appear. The source made the active and inactive calls. Calls come from the whole dose curve.

Assay: qHTS assay for small molecule agonists of the p53 signaling pathway - cell viability (AID 651633);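 note: p53RE-bla HCT reporter cells with a stable beta-lactamase p53 reporter; nearly all actives have a fitted effect of over 30% in size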
Settings: p53RE-bla HCT-116 viability, ATP luminescence, 16 h; series mostly up to 83.3 µM
Source text: National Center for Advancing Translational Sciences [NCATS]
NIH Chemical Genomics Center [NCGC]
U.S. Environmental Protection Agency [EPA]
National Institutes of Environmental Health Sciences [NIEHS]
National Toxicology Program [NTP]
U.S. Food and Drug Administration [FDA]
p53, a tumor suppressor protein, is activated following cellular insult, including DNA damage and other cellular stresses. The activation of p53 regulates cell fate by inducing DNA repair, cell cycle arrest, apoptosis, or cellular senescence. The activation of p53, therefore, is a good indicator of DNA damage and other cellular stresses. […] The activation of the reporter gene under culture conditions can be detected by fluorescence intensity. This cell line was used to screen the Tox21 compound library in a 1536-well plate format and to identify agonists that activate the p53 signaling pathway.
Tox21 Assay Protocol Summary:
The p53RE-bla cells were dispensed at 4,000 cells/5 ul/well in 1536-well black wall/clear bottom plates using a Multidrop dispenser. After the assay plates were incubated at a 37 C/5% CO2 incubator for 5 hours, 23 nL of compounds dissolved in DMSO, positive controls or DMSO only was transferred to the assay plate by a pin tool. The plates were incubated at 37 C for 16 hours. After 1 uL of LiveBLAzerTM B/G FRET substrate was added using a Flying Reagent Dispenser, the plates were incubated at room temperature for 2 hours, and fluorescence intensity was measured by an Envision plate reader.
For cell viability readout that measures cytotoxicity, 4 ul/well of CellTiter-Glo reagent was added into the assay plates using a Flying Reagent Dispenser. After 30 min incubation at room temperature, the luminescence intensity in the plates was measured using a ViewLux plate reader.

Question: Which outcome does the source give for `CN(C)CCCN1c2ccccc2CCc2ccc(Cl)cc21` here?
Answer: Its outcome is “inactive”.

Question: With `CCOC(C)(C)C` as the compound, how does the outcome read?
Answer: Its outcome is “inactive”.

Question: Which outcome does the source give for `CC(C)CCCC(C)N` (stereo not given) here?
Answer: The outcome was “inactive”.

Question: For `O=[N+]([O-])c1ccc(F)cc1F`, which outcome is on record?
Answer: Its outcome is “inactive”.

Question: With `CC(C)(C)NCCNC(C)(C)C` as the compound, how does the outcome read?
Answer: The outcome was “inactive”.

Question: Which outcome does the source give for `COc1ccc(CCN(C)CCCC(C#N)(c2cc(OC)c(OC)c(OC)c2)C(C)C)cc1OC` (stereo not given) here?
Answer: Its outcome is “inactive”.

Question: With `CCCCC/C=C\CCC=O` as the compound, how does the outcome read?
Answer: Its outcome is “inactive”.

Question: For `Cc1cc(O)cc2c1O[C@](C)(CCC[C@H](C)CCC[C@H](C)CCCC(C)C)CC2`, which outcome is on record?
Answer: Its outcome is “inactive”.

Question: For `CCC(C)C1CCCCC1=O` (stereo not given), which outcome is on record?
Answer: Its outcome is “inactive”.

Question: With `CCCCCSCCCCC` as the compound, how does the outcome read?
Answer: The outcome was “inactive”.

Question: For `C1CN(CCOCCN2CCOCC2)CCO1`, which outcome is on record?
Answer: The outcome was “inactive”.

Question: With `COC(C)(C)CCCC(C)CC=O` (stereo not given) as the compound, how does the outcome read?
Answer: The outcome was “inactive”.

Question: Which outcome does the source give for `N[C@H]1CN(c2c(F)cc3c(=O)c(C(=O)O)cn(C4C[C@H]4F)c3c2Cl)CC12CC2` (stereo not given in full) here?
Answer: The outcome was “inactive”.

Question: Which outcome does the source give for `CC(C)(CC(=O)O)C(=O)O` here?
Answer: Its outcome is “inactive”.

Question: For `CC(C)OC(=O)c1ccccc1`, which outcome is on record?
Answer: Its outcome is “inactive”.

Question: For `CC(=O)CC(C)C`, which outcome is on record?
Answer: Its outcome is “inactive”.

Question: For `CC(=O)OCC(=O)[C@@]1(O)CC[C@H]2[C@@H]3CCC4=CC(=O)CC[C@]4(C)[C@H]3C(=O)C[C@@]21C`, which outcome is on record?
Answer: Its outcome is “inactive”.

Question: For `NCCc1cnc[nH]1`, which outcome is on record?
Answer: Its outcome is “inactive”.

Question: Which outcome does the source give for `COc1nc(N)nc2c1ncn2[C@@H]1O[C@H](CO)[C@@H](O)[C@@H]1O` here?
Answer: Its outcome is “inactive”.

Question: For `Nc1c2c(nc3ccccc13)CCCC2O` (stereo not given), which outcome is on record?
Answer: The outcome was “inactive”.

Question: For `NC(CSCC(=O)O)C(=O)O` (stereo not given), which outcome is on record?
Answer: The outcome was “inactive”.

Question: Which outcome does the source give for `COc1c(N2C[C@@H]3CCCN[C@@H]3C2)c(F)cc2c(=O)c(C(=O)O)cn(C3CC3)c12` here?
Answer: The outcome was “inactive”.

Question: For `C=CCOCC(CC)(CO)COCC=C`, which outcome is on record?
Answer: The outcome was “inactive”.

Question: For `C=C(C)CS(=O)(=O)O`, which outcome is on record?
Answer: Its outcome is “inactive”.

Question: For `C=COCC1CCC(CO)CC1` (stereo not given), which outcome is on record?
Answer: The outcome was “inactive”.

Question: For `CCn1nc(C(=O)O)c(=O)c2cc3c(cc21)OCO3`, which outcome is on record?
Answer: Its outcome is “inactive”.

Question: For `CC/C=C\CCOC(C)=O`, which outcome is on record?
Answer: The outcome was “inactive”.

Question: Which outcome does the source give for `N#Cc1ccc(C2CCCc3cncn32)cc1` (stereo not given) here?
Answer: Its outcome is “inactive”.

Question: For `N[C@@H](C(=O)N[C@@H]1C(=O)N2C(C(=O)O)=C(Cl)CS[C@H]12)c1ccccc1`, which outcome is on record?
Answer: The outcome was “inactive”.

Question: With `NCCCNCCSP(=O)(O)O` as the compound, how does the outcome read?
Answer: Its outcome is “inactive”.

Question: With `COc1cc(C(=O)N2CCCCCCC2)cc(OC)c1OC` as the compound, how does the outcome read?
Answer: The outcome was “inactive”.

Question: For `CC(=O)OCC(=O)[C@@]1(O)CCC2C3CCC4=CC(=O)CC[C@]4(C)C3[C@@H](O)C[C@@]21C` (stereo not given in full), which outcome is on record?
Answer: The outcome was “inactive”.

Question: For `N=C(N)c1ccccc1`, which outcome is on record?
Answer: The outcome was “inactive”.

Question: With `O=C1CC2CC1C1CCCC21` (stereo not given) as the compound, how does the outcome read?
Answer: Its outcome is “inactive”.

Question: For `COC(=O)c1c(Cl)c(Cl)c(C(=O)OC)c(Cl)c1Cl`, which outcome is on record?
Answer: The outcome was “inactive”.

Question: For `Cc1cc2c(cc1S(N)(=O)=O)S(=O)(=O)CCC2`, which outcome is on record?
Answer: Its outcome is “inactive”.

Question: For `CN1CC(=O)NC1=N`, which outcome is on record?
Answer: The outcome was “inactive”.

Question: Which outcome does the source give for `Cc1c(NC(C)C)c(=O)n(-c2ccccc2)n1C` here?
Answer: The outcome was “inactive”.

Question: Which outcome does the source give for `CC(=O)OCC(CCn1cnc2cnc(N)nc21)COC(C)=O` here?
Answer: Its outcome is “inactive”.

Question: With `CC1(C)CO[C@@H](CC(=O)O)CN1` as the compound, how does the outcome read?
Answer: Its outcome is “inactive”.
